From PubChem BioAssay come the findings set out here.

The source made the active and inactive calls. Unless noted, the rule behind the calls is not given here.

A short description of assay [1]: compounds binding Alexa647 anti-His antibody – biochemical, small-molecule microarray, 635 nm fluorescence, artefact control for SMM control protein annotation, primary screen (AID 1128).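 Note: score merges feature fluorescence with signal-to-noise for each printed compound spot.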 The note with it: higher = more signal.
The test system of assay [2] is Human papillomavirus type 1a E7 protein (residues 1-88). The assay is described as follows: HPV1a E7 small-molecule binders, primary screen, biochemical, small-molecule microarray, residues 1-88, 635 nm (AID 1129). To be noted: small-molecule microarray binding, fluorescence 635 nm; higher = more signal.
The target of assay [3] is Focal adhesion kinase 1 (Homo sapiens) (UniProt Q05397). Put plainly: PTK2 protein binding on printed compound slides – biochemical, small-molecule microarray, 635/667 nm fluorescence, BSA, DTT, primary screen (AID 1130).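 Note: composite of spot emission at 667 nm and signal to noise over triplicate slides.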 To be noted: 635 nm fluorescence, higher = more signal.
Assay [4] concerns Fibrinogen (Alexa647-labelled). Put plainly: Alexa647-fibrinogen binding to printed small molecules – biochemical, small-molecule microarray, 635/667 nm fluorescence, artefact control for SMM control-protein annotation, profiling panel (AID 1131).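 Note: z-score merges 667 nm fluorescence with per-spot signal-to-noise over triplicate slides.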 To be noted: fibrinogen-A647 binding fluorescence, higher = more signal.
In assay [5] the target is Follistatin (Homo sapiens) (UniProt P19883). Put plainly: FST protein binding to printed compounds – biochemical, small-molecule microarray, 635/667 nm fluorescence, primary screen (AID 1132). To be noted: 635 nm fluorescence, higher = more signal.
Assay [6] addresses Fibroblast growth factor 2 (Homo sapiens) (UniProt P09038). Put plainly: basic fibroblast growth factor binding to printed compounds – biochemical, small-molecule microarray, 635/667 nm fluorescence, primary screen (AID 1133). To be noted: FGF2, fluorescence 635/667, higher = more signal.
Assay [7] is described as follows: JC-1 mitochondrial potential readout, lung cancer cells – cell-based, A549, JC-1 fluorescence, basal, 24 h, 100 nL, profiling panel (AID 1138).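 Note: A549 lung adenocarcinoma cells under basal conditions with no added stimulus; test concentration not given here.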 To be noted: higher = more signal.
In the next assay the test system is Lefty1. The assay is described as follows: Lefty1 protein binding to printed compounds – biochemical, small-molecule microarray, 635/667 nm fluorescence, primary screen (AID 1139). The note with it: fluorescence 635/667, higher = more signal.
For assay [8], the system named is wheat germ agglutinin (Triticum aestivum), Alexa647-labelled. The assay is described as follows: Alexa647-WGA lectin binding to printed small molecules – biochemical, small-molecule microarray, 635/667 nm fluorescence, artefact control for SMM control-protein annotation, profiling panel (AID 1140).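 Note: score merges 667 nm feature emission with signal to noise over triplicate slides.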 To be noted: WGA-A647 binding, 635 nm fluorescence, higher = more signal.

For assay [9], the target named is Luciferin 4-monooxygenase (Photinus pyralis) (UniProt P08659). The assay is described as follows: inhibition of purified Photinus pyralis luciferase – biochemical, luminescence, purified enzyme, 2006 set, primary screen (AID 1141).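 Note: cell-free assay with purified firefly luciferase at 100 ng per well in PBS; test concentration not given here.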 To be noted: purified firefly luciferase, SteadyGlo luminescence, 30 min; higher = more signal, called active from +8 up or from −8 down.

For assay [10], the system named is Wnt5a (protein binding on small-molecule microarray). Put plainly: small molecules binding Wnt5a protein – biophysical, small-molecule microarray, 635/667 nm fluorescence, primary screen (AID 1142).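 Note: fluorescence read at 667 nm with signal to noise per printed feature.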 To be noted: 635 nm fluorescence, higher = more signal.
Assay [11] is described as follows: ATP-based viability of Huh7 replicon cells – cell-based, CellTiter-Glo luminescence, basal, 48 h, cytotoxicity control for HCV replication inhibitor project, primary screen (AID 1143).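 Note: Huh7 hepatoma cells carrying a hepatitis C replication reporter with no stimulus; test concentration not given here.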 The note with it: higher = more signal, called active from +8 up or from −8 down.
The nature of assay [12]: Pseudomonas biofilm growth suppression – PAO1 strain, BacTiter-Glo luminescence, LB-PBS, primary screen (AID 1144). The note with it: P. aeruginosa PAO1 biofilm, 12 h, higher = more signal.
A short description of assay [13]: basal CRE-LacZ reporter activity in PC12 – cell-based, unstimulated, primary screen (AID 1145). The note with it: no forskolin, luminescence, 4.5 h, higher = more signal, called active from +8 up or from −8 down.
Assay [14] is described as follows: forskolin-driven CRE-LacZ activity in PC12 – cell-based, CRE-LacZ reporter, forskolin-stimulated, primary screen (AID 1146).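 Note: PC12 cells with 6xCRE LacZ reporter stimulated by forskolin 10 µM; beta-galactosidase reporter signal reflecting CREB driven transcription.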 To be noted: luminescence, 4.5 h, higher = more signal, called active from +8 up or from −8 down.
The target of assay [15] is Streptavidin (Streptomyces avidinii) (UniProt P22629). The assay is described as follows: compounds binding control protein streptavidin – biophysical, small-molecule microarray, 635/667 nm fluorescence, artefact control for SMM compound annotation, primary screen (AID 1147).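 Note: signal reflects streptavidin binding to arrayed compounds as a control protein.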 The note with it: higher = more signal.
A short description of assay [16]: probe aInhba binding on compound microarray – biochemical, small-molecule microarray, 635/667 nm fluorescence, primary screen (AID 1148).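 Note: score merges 667nm spot fluorescence with signal-to-noise for antibody binding to printed compounds.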 To be noted: higher = more signal.
Assay [17] concerns the target Torsin-1A (Homo sapiens) (UniProt O14656). Put plainly: TOR1A wild-type binding on microarray – cell lysate, small-molecule microarray, lysate, 635/667 nm, primary screen (AID 1149). The note with it: COS7 hTOR1A-WT lysate, 635 nm fluorescence, higher = more signal.
Assay [18] has the same target. Put plainly: torsin A mutant lysate binding on microarrays – cell lysate, small-molecule microarray, COS7 lysate, 635/667 nm fluorescence, primary screen (AID 1150).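 Note: score pools 667 nm emission and signal to noise measuring lysate protein binding.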 To be noted: COS7 hTOR1A mutant lysate, 635 nm fluorescence, higher = more signal.
The subject of assay [19] is Sonic hedgehog protein (Shh). Put plainly: Sonic hedgehog microarray binding compounds – biochemical, small-molecule microarray, 635/667 nm fluorescence, primary screen (AID 1151).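 Note: Shh protein binding to compounds spotted on small-molecule microarray slides; score combines spot fluorescence intensity with signal-to-noise across triplicate slides.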 To be noted: 635 nm fluorescence, higher = more signal.

Sequence of Streptavidin (Streptomyces avidinii) (P22629 whole entry, looked up): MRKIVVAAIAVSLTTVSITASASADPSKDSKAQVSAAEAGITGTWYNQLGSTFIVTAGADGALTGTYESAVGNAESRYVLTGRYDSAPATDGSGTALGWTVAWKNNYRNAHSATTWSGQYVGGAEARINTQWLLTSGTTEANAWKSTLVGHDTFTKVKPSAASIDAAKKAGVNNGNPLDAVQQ
Sequence of Luciferin 4-monooxygenase (Photinus pyralis) (P08659 whole entry, looked up): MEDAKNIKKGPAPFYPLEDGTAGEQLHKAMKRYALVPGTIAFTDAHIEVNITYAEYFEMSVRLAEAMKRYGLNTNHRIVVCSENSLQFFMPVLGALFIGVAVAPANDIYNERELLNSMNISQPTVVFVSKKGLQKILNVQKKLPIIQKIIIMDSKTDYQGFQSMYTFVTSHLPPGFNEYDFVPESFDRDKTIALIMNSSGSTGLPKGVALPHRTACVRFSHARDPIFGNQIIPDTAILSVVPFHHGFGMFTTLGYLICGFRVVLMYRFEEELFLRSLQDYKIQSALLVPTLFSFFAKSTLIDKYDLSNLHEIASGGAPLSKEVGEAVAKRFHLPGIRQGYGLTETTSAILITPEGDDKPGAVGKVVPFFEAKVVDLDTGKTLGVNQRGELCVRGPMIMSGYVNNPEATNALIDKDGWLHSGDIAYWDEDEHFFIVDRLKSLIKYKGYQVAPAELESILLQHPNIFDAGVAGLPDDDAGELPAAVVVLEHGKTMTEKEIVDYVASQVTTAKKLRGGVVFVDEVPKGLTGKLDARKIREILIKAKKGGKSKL
Sequence of Torsin-1A (Homo sapiens) (O14656 whole entry, looked up): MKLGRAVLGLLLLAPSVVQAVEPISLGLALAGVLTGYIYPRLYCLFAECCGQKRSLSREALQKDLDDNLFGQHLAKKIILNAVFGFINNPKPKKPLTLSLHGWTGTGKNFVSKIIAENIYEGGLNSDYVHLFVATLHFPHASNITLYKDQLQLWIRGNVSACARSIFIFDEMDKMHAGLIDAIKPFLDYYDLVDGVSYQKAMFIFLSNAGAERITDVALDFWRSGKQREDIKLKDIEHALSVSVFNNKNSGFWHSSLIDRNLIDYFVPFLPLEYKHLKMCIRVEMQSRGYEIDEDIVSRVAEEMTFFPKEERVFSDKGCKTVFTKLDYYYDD
Sequence of Follistatin (Homo sapiens) (P19883 whole entry, looked up): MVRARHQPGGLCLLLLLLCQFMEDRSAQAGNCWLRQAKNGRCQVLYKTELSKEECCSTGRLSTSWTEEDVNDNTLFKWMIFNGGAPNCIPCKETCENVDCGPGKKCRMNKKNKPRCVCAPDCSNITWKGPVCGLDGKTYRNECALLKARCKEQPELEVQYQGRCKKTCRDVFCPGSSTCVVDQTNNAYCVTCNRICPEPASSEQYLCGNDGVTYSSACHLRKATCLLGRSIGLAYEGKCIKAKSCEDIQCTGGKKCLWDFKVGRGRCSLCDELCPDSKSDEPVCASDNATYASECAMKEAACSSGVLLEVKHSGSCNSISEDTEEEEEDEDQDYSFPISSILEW
Sequence of Focal adhesion kinase 1 (Homo sapiens) (Q05397 whole entry, looked up): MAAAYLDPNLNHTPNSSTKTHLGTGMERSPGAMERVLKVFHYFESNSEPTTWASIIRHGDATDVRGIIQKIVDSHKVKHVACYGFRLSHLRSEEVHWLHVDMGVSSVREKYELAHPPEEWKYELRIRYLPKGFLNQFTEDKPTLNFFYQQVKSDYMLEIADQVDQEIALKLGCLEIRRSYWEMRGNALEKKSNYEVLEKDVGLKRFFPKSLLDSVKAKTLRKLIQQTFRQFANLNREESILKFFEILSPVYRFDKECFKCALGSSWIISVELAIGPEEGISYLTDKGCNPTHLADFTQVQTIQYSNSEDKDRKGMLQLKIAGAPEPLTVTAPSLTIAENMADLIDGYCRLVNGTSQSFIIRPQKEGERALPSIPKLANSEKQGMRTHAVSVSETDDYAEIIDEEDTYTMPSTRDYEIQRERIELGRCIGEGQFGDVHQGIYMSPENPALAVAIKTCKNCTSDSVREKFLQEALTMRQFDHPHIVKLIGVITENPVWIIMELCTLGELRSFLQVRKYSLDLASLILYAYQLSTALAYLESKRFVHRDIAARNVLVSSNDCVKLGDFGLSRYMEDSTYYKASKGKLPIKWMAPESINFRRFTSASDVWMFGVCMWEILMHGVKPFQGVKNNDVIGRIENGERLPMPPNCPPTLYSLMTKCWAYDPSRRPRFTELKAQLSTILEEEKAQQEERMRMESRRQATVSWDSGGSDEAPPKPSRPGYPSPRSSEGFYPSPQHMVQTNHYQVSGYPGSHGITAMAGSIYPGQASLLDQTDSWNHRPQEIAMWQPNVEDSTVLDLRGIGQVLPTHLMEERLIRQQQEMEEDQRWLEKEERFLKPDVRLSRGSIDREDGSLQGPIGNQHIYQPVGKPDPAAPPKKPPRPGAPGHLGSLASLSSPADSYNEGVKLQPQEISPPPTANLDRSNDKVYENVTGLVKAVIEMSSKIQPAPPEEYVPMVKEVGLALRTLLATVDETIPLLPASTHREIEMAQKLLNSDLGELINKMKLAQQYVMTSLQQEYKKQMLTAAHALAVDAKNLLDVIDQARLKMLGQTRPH
Sequence of Fibroblast growth factor 2 (Homo sapiens) (P09038 whole entry, looked up): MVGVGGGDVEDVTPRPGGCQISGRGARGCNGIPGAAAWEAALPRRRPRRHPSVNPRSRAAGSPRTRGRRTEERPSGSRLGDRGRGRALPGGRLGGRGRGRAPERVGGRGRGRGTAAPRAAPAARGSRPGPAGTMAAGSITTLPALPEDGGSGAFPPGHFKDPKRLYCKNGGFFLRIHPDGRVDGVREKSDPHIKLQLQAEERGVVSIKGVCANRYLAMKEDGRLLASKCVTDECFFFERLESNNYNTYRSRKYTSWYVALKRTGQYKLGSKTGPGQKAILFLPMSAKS

With `NC(=O)N1C(=O)C2C(C1=O)C1C=C(c3ccc(CO)cc3)C2C(C2CC2)N1Cc1sc2ccccc2c1Cl` (stereo not given), the composite z-score is 2.42 in assay [1]; 1.13 in assay [2]; -0.159 in assay [3]; 0.985 in [4]; 0.855 in [5]; 1.62 in assay [6]. The composite z-score is 1.16 in the assay on Lefty1; 1.12 in assay [8]; 0.323 in assay [10]; 1.43 in assay [15]; -0.0313 in [16]; 1.19 with Torsin-1A (Homo sapiens) [17]. Moreover, the composite z-score in the assay with Torsin-1A (Homo sapiens) [18] amounted to 0.83; in [19], 1.38. The z-score in assay [7] was 1.46; in [9] it was -2.36 (inactive); in assay [11], -3.73 (inactive); in [12], 0.447 (inactive); in [13] it was 4.42 (inactive); in [14] it was -1.63 (inactive).
Consider `CON(C)C(=O)C=C1C[C@@H](c2cccc(Cl)c2)O[C@@H](c2cccc(Cl)c2)O1`, for which the composite z-score in assay [1] was determined as 1.15; in assay [2], 0.878; in assay [3], 0.441; in [4] it was 0.472; in assay [5] it was 0.412; in assay [6], 0.372. Also, the composite z-score was 0.669 in the assay with Lefty1; 0.462 in [8]; -0.124 in [10]; 2.55 in [15]; -0.183 in assay [16]; 0.643 with Torsin-1A (Homo sapiens) [17]. Moreover, the composite z-score with Torsin-1A (Homo sapiens) [18] is 0.124; in assay [19] it was 0.774. Also, the z-score is 3.69 in assay [7]; -0.344 (inactive) in assay [9]; -3.94 (inactive) in assay [11]; 0.875 (inactive) in [12]; 0.481 (inactive) in assay [13]; -1.07 (inactive) in [14].
In the case of `CC(C)NC(=O)[C@@]1(C)c2ccccc2C(=O)N(C(C)C)[C@H]1c1ccc(CO)cc1`, the composite z-score in [1] is -0.398; in [2], -0.259; in assay [3] it was 0.0394; in assay [4], -0.66; in assay [5], -0.75; in [6], -0.516. For the same compound, the composite z-score with Lefty1 was -1.05; in [8], -0.465; in assay [10], -0.79; in [15] it was -1.35; in assay [16] it was -0.197; in the assay with Torsin-1A (Homo sapiens) [17], -3.17. Moreover, the composite z-score with Torsin-1A (Homo sapiens) [18] was -2.55; in assay [19], 0.133. In addition, the z-score in [7] is -0.413; in assay [9] it was -0.682 (inactive); in assay [11], 0.0942 (inactive); in assay [12], -0.272 (inactive); in assay [13], 0.0924 (inactive); in assay [14], 0.626 (inactive).
For the compound `[N-]=[N+]=NCc1ccccc1C[C@@]1(C(=O)NCCN2CCOCC2)N=C(c2ccc(OCCCO)cc2)O[C@@H]1c1ccccc1N=[N+]=[N-]`, the composite z-score in assay [1] is 1.4; in assay [2], 1.19; in assay [3], 1.05; in assay [4], 0.957; in assay [5] it was 0.423; in assay [6], -0.498. Besides, the composite z-score with Lefty1 is -0.165; in assay [8], 0.963; in assay [10] it was 0.512; in assay [15], 0.408; in assay [16] it was 0.0906; with Torsin-1A (Homo sapiens) [17], 0.5. For the same compound, the composite z-score was 1.73 with Torsin-1A (Homo sapiens) [18] and -0.492 in assay [19]. The z-score in [7] is -0.183; in assay [9], -5.91 (inactive); in [11], -5.21 (inactive); in [12], -0.503 (inactive); in assay [13], 0.69 (inactive); in assay [14], -1.46 (inactive).
Turning to `CCCC[C@@H]1C[C@H]1[C@@H](NC(=O)c1cccnc1)c1ccc(-c2ccccc2)cc1`, the composite z-score in assay [1] is -0.238; in [2], -0.647; in assay [3], -0.14; in assay [4] it was -2.12; in assay [5] it was -1.17; in [6] it was -2.03. The composite z-score is -0.815 with Lefty1; -0.166 in assay [8]; -0.995 in [10]; -1.02 in [15]; -0.251 in assay [16]; -2.78 with Torsin-1A (Homo sapiens) [17]. In addition, the composite z-score in the assay with Torsin-1A (Homo sapiens) [18] was -1.29; in [19] it was -0.822. Moreover, the z-score in assay [7] was 0.475; in [9] it was 0.0562 (inactive); in assay [11] it was -2.72 (inactive); in assay [12], -0.327 (inactive); in assay [13], -0.372 (inactive); in assay [14], 0.162 (inactive).
